Test results reported in PubChem BioAssay AID1159580 (chemical genetic matrix, 2015).
Screen size: about 5,500 compounds; about 2,000 (36%) were called active. Inconclusive results (about 18%) are left out. The list shows a part of the results. Unmarked numbers belong to inactive results. Cut-off read from the data, not from the text of the source: active = normalized growth mostly below about 0.91 (no sharp cut-off); inconclusive = no clear call, values can overlap the other calls; inactive = mostly above about 0.92.

Experiment: chemical genetic growth profiling, strain panel (AID 1159580);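 note: tested at 20 µM; growth read once vehicle control cultures reached saturation at 30 °C; 1 = growth at the plate median or of vehicle wells; lower values mean less growth of the strain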
Settings: S. cerevisiae deletion strains, growth OD

COP(=S)(OC)Oc1ccc(SC)c(C)c1
normalized growth (locus YAL013W, strain DEP1, active compounds read low): 1
normalized growth (locus YAL021C, strain ccr4, active compounds read low): 1.07
normalized growth (locus YAL026C, strain drs2, active compounds read low): 0.984
normalized growth (locus YAL030W, strain snc1, active compounds read low): 1
normalized growth (locus YBL061C, strain skt5, active compounds read low): 0.981
normalized growth (locus YBR009C, strain hhf1, active compounds read low): 0.904 (active)
normalized growth (locus YBR021W, strain FUR4, active compounds read low): 0.98
normalized growth (locus YBR023C, strain chs3, active compounds read low): 0.973
normalized growth (locus YBR171W, strain sec66, active compounds read low): 0.992
normalized growth (locus YBR229C, strain ROT2, active compounds read low): 1.02
normalized growth (locus YBR231C, strain swc5, active compounds read low): 1.03
normalized growth (locus YBR279W, strain paf1, active compounds read low): 1.01
normalized growth (locus YCL011C, strain gbp2, active compounds read low): 0.955
normalized growth (locus YCL016C, strain dcc1, active compounds read low): 0.954
normalized growth (locus YCL029C, strain bik1, active compounds read low): 0.988
normalized growth (locus YCL069W, strain vba3, active compounds read low): 0.981
normalized growth (locus YCR088W, strain abp1, active compounds read low): 1
normalized growth (locus YDL005C, strain med2, active compounds read low): 1.01
normalized growth (locus YDL035C, strain GPR1, active compounds read low): 1.01
normalized growth (locus YDL040C, strain nat1, active compounds read low): 1
normalized growth (locus YDL074C, strain BRE1, active compounds read low): 1.01
normalized growth (locus YDL101C, strain DUN1, active compounds read low): 1.03
normalized growth (locus YDL134C, strain PPH21, active compounds read low): 1.02
normalized growth (locus YDL185W, strain tfp1, active compounds read low): 0.986
normalized growth (locus YDL192W, strain arf1, active compounds read low): 0.989
normalized growth (locus YDR001C, strain nth1, active compounds read low): 0.999
normalized growth (locus YDR069C, strain doa4, active compounds read low): 1.02
normalized growth (locus YDR101C, strain arx1, active compounds read low): 0.988
normalized growth (locus YDR137W, strain rgp1, active compounds read low): 0.94
normalized growth (locus YDR150W, strain NUM1, active compounds read low): 1.02
normalized growth (locus YDR159W, strain sac3, active compounds read low): 0.919
normalized growth (locus YDR162C, strain NBP2, active compounds read low): 1.01
normalized growth (locus YDR195W, strain ref2): 1.2 [resistant] (active)
normalized growth (locus YDR297W, strain sur2, active compounds read low): 1.01
normalized growth (locus YDR318W, strain mcm21, active compounds read low): 0.99
normalized growth (locus YDR334W, strain swr1, active compounds read low): 1.01
normalized growth (locus YDR335W, strain msn5, active compounds read low): 1.01
normalized growth (locus YDR388W, active compounds read low): 0.991
normalized growth (locus YDR392W, strain spt3, active compounds read low): 0.766
normalized growth (locus YDR502C, strain sam2, active compounds read low): 1
normalized growth (locus YEL003W, strain gim4, active compounds read low): 1
normalized growth (locus YEL037C, strain rad23, active compounds read low): 1
normalized growth (locus YEL061C, strain CIN8 (second series), active compounds read low): 1
normalized growth (locus YEL061C, strain CIN8, active compounds read low): 1.01
normalized growth (locus YER015W, strain faa2, active compounds read low): 0.995
normalized growth (locus YER016W, strain bim1, active compounds read low): 0.978
normalized growth (locus YER110C, active compounds read low): 0.986
normalized growth (locus YER111C, strain swi4, active compounds read low): 1.01
normalized growth (locus YER155C, strain BEM2 (second series), active compounds read low): 0.951
normalized growth (locus YER155C, strain BEM2, active compounds read low): 1.02
normalized growth (locus YER167W, strain BCK2, active compounds read low): 1
normalized growth (locus YFR010W, strain ubp6, active compounds read low): 1.03
normalized growth (locus YGL078C, strain dbp3, active compounds read low): 0.981
normalized growth (locus YGL086W, strain mad1, active compounds read low): 0.991
normalized growth (locus YGL167C, strain pmr1, active compounds read low): 0.993
normalized growth (locus YGL173C, strain kem1, active compounds read low): 0.988
normalized growth (locus YGL227W, strain vid30, active compounds read low): 1.01
normalized growth (locus YGL240W, strain doc1, active compounds read low): 0.989
normalized growth (locus YGL248W, strain PDE1, active compounds read low): 1.03
normalized growth (locus YGL253W, strain hxk2, active compounds read low): 0.955
normalized growth (locus YGR078C, strain PAC10, active compounds read low): 0.999
normalized growth (locus YGR135W, strain pre9, active compounds read low): 0.987
normalized growth (locus YGR229C, strain SMI1, active compounds read low): 0.984
normalized growth (locus YGR252W, strain gcn5, active compounds read low): 0.922
normalized growth (locus YHR013C, strain ard1, active compounds read low): 1.02
normalized growth (locus YHR027C, strain rpn1, active compounds read low): 0.998
normalized growth (locus YHR030C, strain SLT2, active compounds read low): 1.02
normalized growth (locus YHR079C, strain IRE1 (second series), active compounds read low): 0.99
normalized growth (locus YHR094C, strain hxt1, active compounds read low): 0.984
normalized growth (locus YHR129C, strain ARP1, active compounds read low): 1.01
normalized growth (locus YHR142W, strain chs7, active compounds read low): 0.912
normalized growth (locus YHR200W, strain rpn10, active compounds read low): 0.977
normalized growth (locus YIL066C, strain RNR3, active compounds read low): 1
normalized growth (locus YIL073C, strain SPO22, active compounds read low): 0.954
normalized growth (locus YIL125W, strain kgd1, active compounds read low): 0.996
normalized growth (locus YIR030C, strain dcg1, active compounds read low): 0.988
normalized growth (locus YJL092W, strain hpr5, active compounds read low): 0.992
normalized growth (locus YJL095W, strain BCK1 (second series), active compounds read low): 0.97
normalized growth (locus YJL095W, strain BCK1, active compounds read low): 0.983
normalized growth (locus YJL115W, strain asf1, active compounds read low): 1.02
normalized growth (locus YJL129C, strain trk1, active compounds read low): 0.958
normalized growth (locus YJL134W, strain LCB3, active compounds read low): 1.02
normalized growth (locus YJL154C, strain vps35, active compounds read low): 1.01
normalized growth (locus YJL164C, strain tpk1, active compounds read low): 0.935
normalized growth (locus YJL166W, strain qcr8, active compounds read low): 0.974
normalized growth (locus YJL168C, strain set2, active compounds read low): 0.991
normalized growth (locus YJL187C, strain SWE1 (second series), active compounds read low): 1.01
normalized growth (locus YJR043C, strain POL32, active compounds read low): 1
